# Compounds without any hit were thinned out: in the full panel of roughly 79,000, 15% have a hit. A number with no mark means an inactive call. Activity calls are given as the source filed them. No stated cut-off is given here; in the data, active means growth inhibition above about 70%; inactive means the rest.
# Experiments:
# [1] = NCI Yeast Anticancer Drug Screen. Data for the rad52 strain (AID 147);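 further: 0% = growth of vehicle-treated control cultures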; settings: S. cerevisiae rad52 mutant growth inhibition, stronger effect = higher value
# Procedure, shortened: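 The repair-mutant yeast strain was incubated with compounds, then growth was read and inhibition derived relative to vehicle.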
# [2] = NCI Yeast Anticancer Drug Screen. Data for the wt1 strain (AID 149);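 further: 0% = growth of vehicle-treated wt1 cultures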; settings: S. cerevisiae wt1 strain (SPY 50644) growth inhibition, stronger effect = higher value
# Procedure, shortened: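 Using yeast strain wt1, compound-induced growth inhibition was determined against vehicle-treated cultures.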
# [3] = NCI Yeast Anticancer Drug Screen. Data for the rad50EPP+ strain (AID 151);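 further: 0% = growth of vehicle-treated control cultures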; settings: S. cerevisiae rad50 mutant strain, stronger effect = higher value
# Procedure, shortened: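 Vehicle-normalised growth inhibition; rad50EPP+ yeast strain, altered in DNA damage repair, compound-treated.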
# [4] = NCI Yeast Anticancer Drug Screen. Data for the mgt1 strain (AID 153); settings: S. cerevisiae mgt1 mutant growth inhibition, stronger effect = higher value
# Procedure, shortened: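 Vehicle-normalized growth inhibition is determined in mgt1 yeast, a strain selected for a defined alteration in DNA repair or cell cycle control.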
# [5] = NCI Yeast Anticancer Drug Screen. Data for the rad50 strain (AID 155);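 further: 0% = growth of vehicle-only cultures of the same strain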; settings: S. cerevisiae rad50 strain growth inhibition, stronger effect = higher value
# Procedure, shortened: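 Relative growth inhibition (compound vs vehicle) was measured in yeast with a defined repair-gene alteration.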
# [6] = NCI Yeast Anticancer Drug Screen. Data for the mec2-1 strain (AID 157); settings: S. cerevisiae mec2-1 strain, stronger effect = higher value
# Procedure, shortened: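 Mutant yeast (mec2-1) grown with compound; growth inhibition relative to vehicle control reported.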
# [7] = NCI Yeast Anticancer Drug Screen. Data for the rad14 strain (AID 159);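 further: 0% = growth of vehicle-treated control cultures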; settings: S. cerevisiae rad14 strain growth inhibition, stronger effect = higher value
# Procedure, shortened: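 Screen for anticancer potential: a yeast strain altered in DNA damage repair is grown with compound, and reduced growth is quantified against vehicle controls.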
# [8] = NCI Yeast Anticancer Drug Screen. Data for the sgs1 mgt1 strain (AID 161);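 further: 0% = growth of cultures given vehicle only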; settings: S. cerevisiae sgs1 mgt1 strain, stronger effect = higher value
# Procedure, shortened: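 Compounds are added to genetically altered yeast, and growth is compared with cultures given vehicle alone to give percent inhibition.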
# [9] = NCI Yeast Anticancer Drug Screen. Data for the CLN2oe strain (AID 163);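 further: 0% = growth of vehicle-only control cultures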; settings: S. cerevisiae CLN2oe strain, stronger effect = higher value
# Procedure, shortened: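 Compounds are applied to yeast harbouring a defined cell-cycle control change; reduced growth compared with vehicle-treated controls gives the value.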
# [10] = NCI Yeast Anticancer Drug Screen. Data for the cln2 rad14 strain (AID 165);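 further: 0% = growth equal to vehicle treated cultures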; settings: S. cerevisiae cln2 rad14 strain, stronger effect = higher value
# Procedure, shortened: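 Readout is yeast growth inhibition versus vehicle-treated controls, using a strain with cln2 and rad14 alterations exposed to compound.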
# [11] = NCI Yeast Anticancer Drug Screen. Data for the bub3 strain (AID 167); settings: S. cerevisiae bub3 mutant strain, stronger effect = higher value
# Procedure, shortened: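 Screening used yeast with an engineered genetic alteration affecting cell cycle control. Compound-exposed cultures were compared with vehicle cultures, and reduced growth was taken as inhibition.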
# [12] = NCI Yeast Anticancer Drug Screen. Data for the wt2 strain (AID 169);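 further: 0% = growth of vehicle-treated yeast cultures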; settings: S. cerevisiae wt2 strain growth inhibition, stronger effect = higher value
# Procedure, shortened: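 Against vehicle-treated controls, the growth of yeast exposed to each compound was compared, and the inhibition was recorded.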
# [13] = NCI Yeast Anticancer Drug Screen. Data for the mlh1 strain (AID 171);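 further: 0% = growth of vehicle-treated control cultures of the same strain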; settings: S. cerevisiae mlh1 strain growth inhibition, stronger effect = higher value
# Procedure, shortened: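 Measured: yeast growth. Reference: vehicle-treated controls. Organism: strain with a defined alteration affecting DNA damage repair or cell cycle control, treated with compound.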
# [14] = NCI Yeast Anticancer Drug Screen. Data for the mlh1 rad18 strain (AID 175); settings: S. cerevisiae mlh1 rad18 strain growth inhibition, stronger effect = higher value
# Procedure, shortened: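 Genetically defined yeast (DNA repair-deficient) exposed to compounds; growth inhibition determined relative to vehicle.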
# [15] = NCI Yeast Anticancer Drug Screen. Data for the rad18 strain (AID 177); settings: S. cerevisiae rad18 mutant growth inhibition, stronger effect = higher value
# Procedure, shortened: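 Vehicle-treated cultures served as the baseline for scoring compound-induced growth inhibition in DNA-repair-mutant yeast.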
# [16] = at 5.0 µM (retest, dose inferred, filed as 0.5)
# [17] = at 50.0 µM (retest, dose inferred, filed as 5.0)
compound,measurement,setting,value
COC1CCC(O)C(/C=C/[N+](=O)[O-])C1 (stereo not drawn),growth inhibition,[1]; at 1.2 µM,27%
same,growth inhibition,[1]; at 3.7 µM,81% (active)
same,growth inhibition,[1]; at 11.0 µM,99% (active)
same,growth inhibition,[1]; at 33.0 µM,99% (active)
same,growth inhibition,[1]; at 100.0 µM,99% (active)
same,growth inhibition,[2]; at 1.2 µM,3%
same,growth inhibition,[2]; at 3.7 µM,18%
same,growth inhibition,[2]; at 11.0 µM,99% (active)
same,growth inhibition,[2]; at 33.0 µM,99% (active)
same,growth inhibition,[2]; at 100.0 µM,99% (active)
same,growth inhibition,[3]; at 1.2 µM,6%
same,growth inhibition,[3]; at 3.7 µM,19%
same,growth inhibition,[3]; at 11.0 µM,56%
same,growth inhibition,[3]; at 33.0 µM,94% (active)
same,growth inhibition,[3]; at 100.0 µM,99% (active)
same,growth inhibition,[4]; at 1.2 µM,8%
same,growth inhibition,[4]; at 3.7 µM,63%
same,growth inhibition,[4]; at 11.0 µM,99% (active)
same,growth inhibition,[4]; at 33.0 µM,100% (active)
same,growth inhibition,[4]; at 100.0 µM,99% (active)
same,growth inhibition,[5]; at 1.2 µM,29%
same,growth inhibition,[5]; at 3.7 µM,83% (active)
same,growth inhibition,[5]; [16],50%
same,growth inhibition,[5]; at 11.0 µM,99% (active)
same,growth inhibition,[5]; at 33.0 µM,99% (active)
same,growth inhibition,[5]; [17],99% (active)
same,growth inhibition,[5]; at 50.0 µM,98.7% (active)
same,growth inhibition,[5]; at 100.0 µM,99% (active)
same,growth inhibition,[6]; at 1.2 µM,5%
same,growth inhibition,[6]; at 3.7 µM,42%
same,growth inhibition,[6]; [16],21%
same,growth inhibition,[6]; at 11.0 µM,100% (active)
same,growth inhibition,[6]; at 33.0 µM,99% (active)
same,growth inhibition,[6]; [17],100% (active)
same,growth inhibition,[6]; at 50.0 µM,99.6% (active)
same,growth inhibition,[6]; at 100.0 µM,99% (active)
same,growth inhibition,[7]; at 1.2 µM,7%
same,growth inhibition,[7]; at 3.7 µM,42%
same,growth inhibition,[7]; at 11.0 µM,99% (active)
same,growth inhibition,[7]; at 33.0 µM,99% (active)
same,growth inhibition,[7]; at 100.0 µM,99% (active)
same,growth inhibition,[8]; [16],67%
same,growth inhibition,[8]; [17],100% (active)
same,growth inhibition,[8]; at 50.0 µM,98.2% (active)
same,growth inhibition,[9]; at 1.2 µM,0%
same,growth inhibition,[9]; at 3.7 µM,15%
same,growth inhibition,[9]; at 11.0 µM,99% (active)
same,growth inhibition,[9]; at 33.0 µM,99% (active)
same,growth inhibition,[9]; at 100.0 µM,99% (active)
same,growth inhibition,[10]; [16],17%
same,growth inhibition,[10]; [17],99% (active)
same,growth inhibition,[10]; at 50.0 µM,89.8% (active)
same,growth inhibition,[11]; at 1.2 µM,4%
same,growth inhibition,[11]; at 3.7 µM,32%
same,growth inhibition,[11]; [16],79% (active)
same,growth inhibition,[11]; at 11.0 µM,99% (active)
same,growth inhibition,[11]; at 33.0 µM,99% (active)
same,growth inhibition,[11]; [17],100% (active)
same,growth inhibition,[11]; at 50.0 µM,98.7% (active)
same,growth inhibition,[11]; at 100.0 µM,99% (active)
same,growth inhibition,[12]; at 1.2 µM,9%
same,growth inhibition,[12]; at 3.7 µM,66%
same,growth inhibition,[12]; at 11.0 µM,99% (active)
same,growth inhibition,[12]; at 33.0 µM,99% (active)
same,growth inhibition,[12]; at 100.0 µM,99% (active)
same,growth inhibition,[13]; at 1.2 µM,13%
same,growth inhibition,[13]; at 3.7 µM,79% (active)
same,growth inhibition,[13]; at 11.0 µM,99% (active)
same,growth inhibition,[13]; at 33.0 µM,99% (active)
same,growth inhibition,[13]; at 100.0 µM,100% (active)
same,growth inhibition,[14]; [16],79% (active)
same,growth inhibition,[14]; [17],99% (active)
same,growth inhibition,[14]; at 50.0 µM,98.2% (active)
same,growth inhibition,[15]; at 1.2 µM,12%
same,growth inhibition,[15]; at 3.7 µM,65%
same,growth inhibition,[15]; at 11.0 µM,99% (active)
same,growth inhibition,[15]; at 33.0 µM,99% (active)
same,growth inhibition,[15]; at 100.0 µM,99% (active)
O=c1c2ccccc2nc(-c2ccccc2)n1O,growth inhibition,[1]; at 1.2 µM,16%
same,growth inhibition,[1]; at 3.7 µM,19%
same,growth inhibition,[1]; at 11.0 µM,62%
same,growth inhibition,[1]; at 33.0 µM,95% (active)
same,growth inhibition,[1]; at 100.0 µM,97% (active)
same,growth inhibition,[2]; at 1.2 µM,12%
same,growth inhibition,[2]; at 3.7 µM,15%
same,growth inhibition,[2]; at 11.0 µM,63%
same,growth inhibition,[2]; at 33.0 µM,97% (active)
same,growth inhibition,[2]; at 100.0 µM,97% (active)
same,growth inhibition,[3]; at 1.2 µM,3%
same,growth inhibition,[3]; at 3.7 µM,3%
same,growth inhibition,[3]; at 11.0 µM,16%
same,growth inhibition,[3]; at 33.0 µM,82% (active)
same,growth inhibition,[3]; at 100.0 µM,87% (active)
same,growth inhibition,[4]; at 1.2 µM,31%
same,growth inhibition,[4]; at 3.7 µM,26%
same,growth inhibition,[4]; at 11.0 µM,92% (active)
same,growth inhibition,[4]; at 33.0 µM,98% (active)
same,growth inhibition,[4]; at 100.0 µM,97% (active)
same,growth inhibition,[5]; at 1.2 µM,36%
same,growth inhibition,[5]; at 3.7 µM,39%
same,growth inhibition,[5]; [16],45%
same,growth inhibition,[5]; at 11.0 µM,89% (active)
same,growth inhibition,[5]; at 33.0 µM,97% (active)
same,growth inhibition,[5]; [17],99% (active)
same,growth inhibition,[5]; at 50.0 µM,99% (active)
same,growth inhibition,[5]; at 100.0 µM,98% (active)
same,growth inhibition,[6]; at 1.2 µM,18%
same,growth inhibition,[6]; at 3.7 µM,16%
same,growth inhibition,[6]; [16],14%
same,growth inhibition,[6]; at 11.0 µM,55%
same,growth inhibition,[6]; at 33.0 µM,96% (active)
same,growth inhibition,[6]; [17],99% (active)
same,growth inhibition,[6]; at 50.0 µM,98.2% (active)
same,growth inhibition,[6]; at 100.0 µM,97% (active)
same,growth inhibition,[7]; at 1.2 µM,51%
same,growth inhibition,[7]; at 3.7 µM,59%
same,growth inhibition,[7]; at 11.0 µM,97% (active)
same,growth inhibition,[7]; at 33.0 µM,99% (active)
same,growth inhibition,[7]; at 100.0 µM,98% (active)
same,growth inhibition,[8]; [16],66%
same,growth inhibition,[8]; [17],99% (active)
same,growth inhibition,[8]; at 50.0 µM,98.8% (active)
same,growth inhibition,[9]; at 1.2 µM,1%
same,growth inhibition,[9]; at 3.7 µM,9%
same,growth inhibition,[9]; at 11.0 µM,29%
same,growth inhibition,[9]; at 33.0 µM,86% (active)
same,growth inhibition,[9]; at 100.0 µM,88% (active)
same,growth inhibition,[10]; [16],-11%
same,growth inhibition,[10]; [17],96% (active)
same,growth inhibition,[10]; at 50.0 µM,97% (active)
same,growth inhibition,[11]; at 1.2 µM,12%
same,growth inhibition,[11]; at 3.7 µM,18%
same,growth inhibition,[11]; [16],43%
same,growth inhibition,[11]; at 11.0 µM,78% (active)
same,growth inhibition,[11]; at 33.0 µM,95% (active)
same,growth inhibition,[11]; [17],99% (active)
same,growth inhibition,[11]; at 50.0 µM,97.9% (active)
same,growth inhibition,[11]; at 100.0 µM,95% (active)

# From PubChem BioAssay (NCI)
